{"source": "PubChem BioAssay", "key": {"[1]": {"molecular_target": "ATP-dependent translocase ABCB1 (Homo sapiens) (UniProt P08183)", "sequence (P08183 whole entry, looked up)": "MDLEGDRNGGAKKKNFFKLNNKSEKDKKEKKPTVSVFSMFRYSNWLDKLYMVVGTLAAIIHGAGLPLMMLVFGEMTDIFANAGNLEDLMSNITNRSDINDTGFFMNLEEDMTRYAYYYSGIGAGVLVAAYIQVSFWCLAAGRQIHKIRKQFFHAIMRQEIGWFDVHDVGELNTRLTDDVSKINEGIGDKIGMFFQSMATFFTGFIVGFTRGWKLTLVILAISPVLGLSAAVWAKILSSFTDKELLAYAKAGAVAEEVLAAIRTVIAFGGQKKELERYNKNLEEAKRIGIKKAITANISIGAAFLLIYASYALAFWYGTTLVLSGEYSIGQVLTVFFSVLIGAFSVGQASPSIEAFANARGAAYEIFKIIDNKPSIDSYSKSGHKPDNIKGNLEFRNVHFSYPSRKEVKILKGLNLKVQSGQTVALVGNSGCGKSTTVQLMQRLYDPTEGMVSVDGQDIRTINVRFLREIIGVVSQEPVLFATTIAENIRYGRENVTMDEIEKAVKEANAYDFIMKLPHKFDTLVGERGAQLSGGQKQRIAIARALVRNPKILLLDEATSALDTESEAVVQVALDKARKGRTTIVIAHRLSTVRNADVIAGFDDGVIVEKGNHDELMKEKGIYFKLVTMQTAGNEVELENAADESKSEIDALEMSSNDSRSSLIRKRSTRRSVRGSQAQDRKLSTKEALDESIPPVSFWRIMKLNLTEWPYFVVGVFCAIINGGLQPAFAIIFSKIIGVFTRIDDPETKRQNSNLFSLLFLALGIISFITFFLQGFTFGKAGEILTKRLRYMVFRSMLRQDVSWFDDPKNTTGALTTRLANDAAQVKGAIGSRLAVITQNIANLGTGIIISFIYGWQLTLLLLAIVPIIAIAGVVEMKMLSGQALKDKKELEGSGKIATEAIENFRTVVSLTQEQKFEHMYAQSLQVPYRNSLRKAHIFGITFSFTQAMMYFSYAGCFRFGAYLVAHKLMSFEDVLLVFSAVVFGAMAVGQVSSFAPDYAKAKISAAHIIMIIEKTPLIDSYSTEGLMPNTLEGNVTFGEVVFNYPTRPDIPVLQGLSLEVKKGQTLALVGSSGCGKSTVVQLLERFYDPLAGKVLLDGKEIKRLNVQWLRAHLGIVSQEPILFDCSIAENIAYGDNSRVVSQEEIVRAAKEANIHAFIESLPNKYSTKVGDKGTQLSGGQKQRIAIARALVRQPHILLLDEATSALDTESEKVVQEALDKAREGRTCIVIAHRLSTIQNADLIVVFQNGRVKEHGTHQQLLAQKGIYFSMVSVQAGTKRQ", "assay": "P-glycoprotein substrate transport blockade – cell-based (AID 377; in the data active = fluorescence slope change above about 50%)", "conditions": "MDR1-expressing cells, fluorescent substrate accumulation slope; stronger effect = higher value; concentration not given here"}, "[2]": {"assay": "blockers of polyQ-driven CASP3 activation – cell-based (AID 1583)", "conditions": "polyglutamine-induced caspase-3 activation, cell assay; stronger effect = higher value; concentration not given here"}, "[3]": {"assay": "yeast 75Q aggregation reduction – 75Q-TubU reporter (AID 1593)", "conditions": "Yeast 75Q polyglutamine aggregation reporter"}, "[4]": {"assay": "restoration of touch response, mutant HTT neurons – whole organism, C. elegans mechanosensory neurons, N-terminal huntingtin (AID 1599)", "conditions": "C. elegans polyQ-huntingtin mechanosensory neurons, stronger effect = higher value"}, "[5]": {"assay": "blockers of cytochrome c efflux from mitochondria – biochemical, purified mitochondria (AID 1603);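 note: mouse liver mitochondria challenged with calcium chloride; signal normalized to the plate average as 100%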", "conditions": "stronger effect = lower value"}, "[6]": {"assay": "polyglutamine aggregate formation blockers (AID 1604)", "conditions": "polyglutamine-induced protein aggregation inhibition assay; stronger effect = higher value; tested at 2.5 µM"}, "[7]": {"assay": "glutamate transport activators, MN-1 cells, MN-1 cell line (AID 1612);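 note: tested at 1 µM final; positive means more glutamate uptake than control and negative means less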", "conditions": "MN-1 motor neuron cells, stronger effect = higher value"}, "[8]": {"assay": "GFP-Q80 aggregate reduction, neuronal-like cells, cell-based, NGF-treated PC12, GFPQ80 (AID 1614);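 note: lower means fewer inclusions and 0 means no inclusions at all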", "conditions": "PC12 NGF-treated GFP-polyQ80 inclusion reduction"}, "[9]": {"assay": "75Q-TubH aggregate inhibition, S. cerevisiae, yeast (AID 1616)", "conditions": "S. cerevisiae 75Q-TubH polyglutamine aggregation suppression; stronger effect = higher value"}, "[10]": {"assay": "compounds altering circadian rhythm period length – cell-based, LOPAC library, luminescence reporter (AID 2774);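 note: values are relative to mean of DMSO wells on each plate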", "conditions": "circadian reporter cells, at 7 µM, actives lie on both sides"}, "[11]": {"assay": "compounds altering viability of human ES cells (AID 493140);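 note: cells exposed to compounds for four days before counting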", "conditions": "human embryonic stem cell survival screen; stronger effect = higher value"}, "[12]": {"tested_on": "Hepatitis C virus NS3 helicase", "assay": "blockers of NS3h binding to ssDNA – biochemical, fluorescence polarization, LOPAC1280 library, primary screen (AID 687035; in the data active = inhibition above about 37%)", "conditions": "Purified HCV NS3 helicase, Cy5-dT15 ssDNA binding fluorescence polarization; stronger effect = higher value; concentration not given here"}, "[13]": {"assay": "compounds altering Cy5-DNA-NS3h complex signal – biochemical, LOPAC1280, artefact control for HCV NS3 helicase inhibitor project (AID 687037)", "conditions": "Cy5-DNA-NS3h complex fluorescence interference counterscreen"}, "[14]": {"assay": "signal quenchers or enhancers, Cy5 substrate/SSB – biochemical, NIH Clinical Collection, E. coli SSB, artefact control for HCV NS3 helicase inhibitor project (AID 743268)", "conditions": "Cy5-oligo bound E. coli SSB, fluorescence interference"}, "[15]": {"tested_on": "Hepatitis C virus NS3 helicase", "assay": "blockers of NS3h binding to DNA – biochemical, fluorescence polarization, NIH Clinical Collection, primary screen (AID 743270)", "conditions": "NS3 helicase binding to Cy5-dT15 DNA, stronger effect = higher value, concentration not given here"}, "[16]": {"molecular_target": "Single-stranded DNA-binding protein (Escherichia coli (strain K12)) (UniProt P0AGE0)", "assay": "SSB-ssDNA binding inhibitors – biochemical, fluorescence polarization, NIH Clinical Collection, counter-screen for HCV NS3 helicase inhibitor project (AID 743271; in the data active = inhibition above about 28%)", "conditions": "E. coli SSB-DNA binding, stronger effect = higher value, concentration not given here"}, "[17]": {"assay": "compounds distorting NS3 helicase fluorescence signal – biochemical, NIH Clinical Collection, artefact control for HCV NS3 helicase inhibitor project (AID 743272)", "conditions": "fluorescence interference counterscreen, HCV NS3 helicase assay; stronger effect = lower value"}, "[18]": {"assay": "Wnt pathway potentiators raising nuclear beta-catenin – imaging, WNT3A-conditioned medium, mouse C2C12, NPC library, primary screen (AID 1117326; in the data active = nuclear beta-catenin stimulation mostly above about 4.2%, no sharp cut-off; inactive = mostly below about 10%)", "conditions": "stronger effect = higher value"}, "[19]": {"assay": "stimulators of insulin release from INS-1E, primary screen, cell-based, 5 mM glucose, NPC library (AID 1117329;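 active = compound raises insulin release from rat beta cells at 5 mM glucose, no numeric limit stated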)", "conditions": "rat INS-1E insulin secretion, at 10 µM, stronger effect = higher value"}, "[20]": {"assay": "growth inhibition of GSK3B-pretreated HCT116 cells – cell-based, CellTiter-Glo, 0.2 to 20 µM (AID 1117336;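 active = compounds lowering colon cancer cell viability after pretreatment blocking the GSK3B kinase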)", "conditions": "HCT116 viability after GSK3B inhibitor, at 20 µM, stronger effect = higher value"}, "[21]": {"assay": "inhibition of endothelial tube formation, primary screen, imaging, VEGF stimulated, CD31 staining, tube area, NPC library (AID 1117340;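 active = compound that reduces growth-factor-driven endothelial tube area in a mixed cell culture, no cutoff stated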)", "conditions": "VEGF-stimulated ADSC/ECFC co-culture, at 10 µM, stronger effect = higher value"}, "[22]": {"assay": "GLP1 release stimulators, primary, NCI-H716, NPC library (AID 1117341;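 active = compound raises GLP1 secretion from the human gut endocrine cells, with no numeric limit stated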)", "conditions": "NCI-H716 cells, at 10 µM, stronger effect = higher value"}, "[23]": {"assay": "HCT116 colon cancer cell growth inhibition, primary screen, CellTiter-Glo luminescence, NPC library (AID 1117342;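 active = compounds that lower survival of HCT116 colon cancer cells in the luminescence readout, no numeric limit stated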)", "conditions": "at 20 µM (top of the series)"}, "[24]": {"assay": "reduced SW480 viability measured with CellTiter-Glo, NPC library, primary (AID 1117343;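 active = compounds that lower viability of the colon cancer cells in the luminescence readout, with no numeric limit stated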)", "conditions": "CellTiter-Glo luminescence; at 20 µM (top of the series)"}, "[25]": {"assay": "NPC library primary testing for decreased DLD-1 cell viability via CellTiter-Glo (AID 1117346;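 active = compounds that lower survival of DLD-1 colon cancer cells in the luminescence readout, no cutoff given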)", "conditions": "DLD-1 viability, CellTiter-Glo luminescence; at 20 µM (top of the series)"}, "[26]": {"molecular_target": "6-phosphogluconate dehydrogenase, decarboxylating (Homo sapiens) (UniProt P52209)", "sequence (P52209 whole entry, looked up)": "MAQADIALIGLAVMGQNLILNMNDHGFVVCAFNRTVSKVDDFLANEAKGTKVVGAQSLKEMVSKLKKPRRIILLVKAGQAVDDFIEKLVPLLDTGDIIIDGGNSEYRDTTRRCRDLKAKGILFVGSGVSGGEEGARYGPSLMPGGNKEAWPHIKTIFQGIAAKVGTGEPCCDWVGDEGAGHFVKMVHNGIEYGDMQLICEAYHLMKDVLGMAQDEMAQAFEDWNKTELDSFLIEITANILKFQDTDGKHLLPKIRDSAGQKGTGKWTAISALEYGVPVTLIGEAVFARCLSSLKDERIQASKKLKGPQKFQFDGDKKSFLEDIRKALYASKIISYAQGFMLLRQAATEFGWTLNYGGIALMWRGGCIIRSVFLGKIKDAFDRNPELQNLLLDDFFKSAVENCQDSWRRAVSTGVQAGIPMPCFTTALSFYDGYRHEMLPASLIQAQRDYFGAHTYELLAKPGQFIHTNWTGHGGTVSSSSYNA", "assay": "inhibition of human phosphogluconate dehydrogenase – biochemical, recombinant enzyme, NADPH absorbance, primary screen (AID 1159550;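 active = at least 20% inhibition of 6-phosphogluconate dehydrogenase activity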)", "conditions": "recombinant 6PGD, NADPH absorbance 341 nm; at 10 µM; stronger effect = higher value"}, "[27]": {"assay": "EMT-state selective cytotoxicity in co-culture – imaging, PC-3E GFP, TEM4-18 mCherry, primary screen (AID 1345086;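 active = compounds killing one labelled cell type while sparing the other, by normalised counts and ratio limits, not self-fluorescent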;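 note: cells exposed to compound for 72 h before imaging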;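 for red/green cell ratio (normalised): normalised mesenchymal count divided by normalised epithelial count so high means epithelial killing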)", "conditions": "PC-3E GFP / TEM4-18 mCherry co-culture, imaging cell counts, at 1 µM"}, "[28]": {"assay": "blockers of cellular phospholipid synthesis – cell-based, LOPAC library, screen 4, primary screen (AID 1347384)", "conditions": "animal cells, phospholipid biosynthesis inhibition screen; at 10 µM"}, "[29]": {"assay": "MELAS cybrid and Rieske KO viability enhancers – cell-based, MELAS cybrids, Rieske KO mouse fibroblasts, CellTiter-Glo, primary screen (AID 1508586;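 active = mean z-score across replicates of 1.96 or higher in either the MELAS or the Rieske mutant cell line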;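 note: z relative to plate mean and SD of compound and empty wells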)", "conditions": "low glucose"}, "[30]": {"molecular_target": "NAD(+) hydrolase SARM1 (Homo sapiens) (UniProt Q6SZW1)", "sequence (Q6SZW1 whole entry, looked up)": "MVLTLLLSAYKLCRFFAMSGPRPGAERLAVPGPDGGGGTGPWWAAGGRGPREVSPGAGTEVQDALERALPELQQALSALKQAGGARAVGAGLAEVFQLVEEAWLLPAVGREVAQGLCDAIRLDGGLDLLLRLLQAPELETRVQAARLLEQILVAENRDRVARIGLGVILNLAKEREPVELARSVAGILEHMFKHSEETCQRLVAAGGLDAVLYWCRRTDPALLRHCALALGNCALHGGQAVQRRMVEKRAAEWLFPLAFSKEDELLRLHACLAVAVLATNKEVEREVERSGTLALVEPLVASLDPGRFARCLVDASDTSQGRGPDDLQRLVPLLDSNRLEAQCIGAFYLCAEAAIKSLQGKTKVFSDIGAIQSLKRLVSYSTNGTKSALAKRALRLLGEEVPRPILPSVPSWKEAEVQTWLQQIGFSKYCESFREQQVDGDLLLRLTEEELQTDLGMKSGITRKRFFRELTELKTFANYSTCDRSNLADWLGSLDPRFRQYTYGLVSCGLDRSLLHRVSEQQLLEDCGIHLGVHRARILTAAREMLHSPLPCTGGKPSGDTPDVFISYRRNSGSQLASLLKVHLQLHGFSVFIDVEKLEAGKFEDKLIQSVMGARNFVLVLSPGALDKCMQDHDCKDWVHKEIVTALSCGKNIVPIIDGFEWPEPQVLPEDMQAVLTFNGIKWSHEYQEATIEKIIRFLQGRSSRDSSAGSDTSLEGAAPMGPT", "assay": "blocking NAD cleavage by SARM1 SAM-TIR – cell lysate, NAD-Glo luminescence (AID 1508614;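 active = compound whose remaining NAD level is above about 45 nM, limit read from the data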)", "conditions": "SAM-TIR HEK293T lysate NADase, at 1 µM, stronger effect = higher value"}, "[31]": {"molecular_target": "Mitogen-activated protein kinase 7 (Homo sapiens) (UniProt Q13164)", "sequence (Q13164 whole entry, looked up, the tested form may be a part)": "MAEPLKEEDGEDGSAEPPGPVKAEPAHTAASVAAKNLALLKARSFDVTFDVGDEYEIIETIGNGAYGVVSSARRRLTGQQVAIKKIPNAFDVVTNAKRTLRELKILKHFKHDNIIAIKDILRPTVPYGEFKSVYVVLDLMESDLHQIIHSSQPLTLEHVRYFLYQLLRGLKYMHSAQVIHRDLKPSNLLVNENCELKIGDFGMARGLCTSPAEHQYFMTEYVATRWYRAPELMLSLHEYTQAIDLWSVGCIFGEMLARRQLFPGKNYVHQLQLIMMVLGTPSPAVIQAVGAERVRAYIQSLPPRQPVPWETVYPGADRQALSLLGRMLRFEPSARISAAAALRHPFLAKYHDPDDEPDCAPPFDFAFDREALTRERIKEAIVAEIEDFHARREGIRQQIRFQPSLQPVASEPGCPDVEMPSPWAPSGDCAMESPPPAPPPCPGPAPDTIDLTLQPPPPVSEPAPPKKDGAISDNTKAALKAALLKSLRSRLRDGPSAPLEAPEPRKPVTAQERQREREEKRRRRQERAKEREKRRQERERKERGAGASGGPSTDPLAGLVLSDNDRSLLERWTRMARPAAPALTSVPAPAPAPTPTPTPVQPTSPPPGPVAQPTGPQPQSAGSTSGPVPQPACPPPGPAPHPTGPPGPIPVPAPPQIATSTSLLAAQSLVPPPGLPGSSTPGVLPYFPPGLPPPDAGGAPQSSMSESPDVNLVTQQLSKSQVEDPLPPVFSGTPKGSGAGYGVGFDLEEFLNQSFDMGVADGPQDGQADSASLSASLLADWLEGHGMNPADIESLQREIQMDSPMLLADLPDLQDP", "assay": "Gal4-ERK5 driven luciferase induction – cell-based, HTS, primary screen (AID 1508626;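 active = luciferase signal above three times the same-plate solvent-only control wells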;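 note: luciferase driven by Gal4-ERK5 fusion binding five Gal4 sites before minimal TATA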)", "conditions": "HeLa Gal4-ERK5 transactivation, 18 h, at 5 µM, stronger effect = higher value"}, "[32]": {"assay": "galactose survival enhancers in mitochondrial complex I cybrids – cell-based, galactose medium, ATP luminescence, primary screen (AID 1645843;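 active = z-score of at least 1.8 in each of two replicates, scored against plate mean and spread of sample wells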;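 note: positive z means more ATP and so rescue of galactose-driven cybrid death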)", "conditions": "complex I mutant cybrid cells, 72 h, stronger effect = higher value"}, "[33]": {"tested_on": "F380Y", "assay": "BK channel mutant inhibitors and activators – cell-based, U2OS BacMam, thallium flux, beta subunits, selectivity assay, profiling panel (AID 1259406;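 active = thallium flux through the channel raised or lowered by more than 3 SD from vehicle-only wells, actives on both sides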)", "conditions": "U2OS BacMam BK variants, at 30 µM"}, "[34]": {"tested_on": "F380Y/beta2Delta", "assay": "BK channel mutant inhibitors and activators – cell-based, U2OS BacMam, thallium flux, beta subunits, selectivity assay, profiling panel (AID 1259406);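 note: initial slope of Thallos dye fluorescence rise after thallium is added; log ratio against the mean of 0.3% DMSO vehicle wells on the same plate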", "conditions": "U2OS BacMam BK variants, at 30 µM"}, "[35]": {"molecular_target": "Calcium-activated potassium channel subunit alpha-1 (Homo sapiens) + Leucine-rich repeat-containing protein 26 (Homo sapiens) (UniProt Q12791+Q2I0M4)", "sequence (Q2I0M4 whole entry, looked up, one chain of several)": "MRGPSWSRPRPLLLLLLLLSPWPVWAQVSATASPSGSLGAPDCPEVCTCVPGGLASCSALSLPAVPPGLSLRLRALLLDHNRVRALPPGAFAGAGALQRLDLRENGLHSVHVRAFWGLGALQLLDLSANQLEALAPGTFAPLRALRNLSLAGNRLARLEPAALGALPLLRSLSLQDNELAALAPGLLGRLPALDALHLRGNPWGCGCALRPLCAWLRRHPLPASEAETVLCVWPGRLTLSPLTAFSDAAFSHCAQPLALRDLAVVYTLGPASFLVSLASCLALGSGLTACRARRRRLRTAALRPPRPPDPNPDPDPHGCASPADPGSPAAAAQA", "assay": "BK channel mutant inhibitors and activators – cell-based, U2OS BacMam, thallium flux, beta subunits, selectivity assay, profiling panel (AID 1259406)", "conditions": "U2OS BacMam BK variants, F380Y/Slo1WT/gamma1, at 30 µM"}, "[36]": {"tested_on": "R275C", "assay": "BK channel mutant inhibitors and activators – cell-based, U2OS BacMam, thallium flux, beta subunits, selectivity assay, profiling panel (AID 1259406)", "conditions": "U2OS BacMam BK variants, at 30 µM"}, "[37]": {"tested_on": "R275C/beta1", "assay": "BK channel mutant inhibitors and activators – cell-based, U2OS BacMam, thallium flux, beta subunits, selectivity assay, profiling panel (AID 1259406)", "conditions": "U2OS BacMam BK variants, at 30 µM"}, "[38]": {"tested_on": "R275C/beta2Delta", "assay": "BK channel mutant inhibitors and activators – cell-based, U2OS BacMam, thallium flux, beta subunits, selectivity assay, profiling panel (AID 1259406)", "conditions": "U2OS BacMam BK variants, at 30 µM"}}, "note": "Where “and” joins values, the source holds several entries; their conditions need not be identical. Equal entries are not always repeated. Records with an inconclusive call do not appear. For part of these data: Potency and affinity values are given separately. Calls of active or inactive are those of the source. Unless noted, the rule behind the calls is not given here."}
{"smiles": "CCCN1C[C@H](CSC)C[C@@H]2c3cccc4[nH]cc(c34)C[C@H]21", "values": [{"measurement": "fluorescence slope change", "setting": "[1]", "value": "72.8% (active)"}, {"measurement": "inhibition", "setting": "[2]", "value": 21.1, "unit": "%"}, {"measurement": "score", "setting": "[3]", "value": 1}, {"measurement": "rescue above control", "setting": "[4]", "value": -1.5}, {"measurement": "cytochrome c release ratio", "setting": "[5]", "value": 1.44}, {"measurement": "inhibition of aggregation", "setting": "[6]", "value": 61.1, "unit": "%"}, {"measurement": "glutamate uptake change", "setting": "[7]", "value": -2.13, "unit": "%"}, {"measurement": "inclusion score", "setting": "[8]", "value": 2}, {"measurement": "aggregation suppression score", "setting": "[9]", "value": 1.46}, {"measurement": "period change", "setting": "[10]", "value": "0.02 h (inactive)"}, {"measurement": "survival", "setting": "[11]", "value": "12.4 (inactive)"}, {"measurement": "inhibition", "setting": "[12]", "value": "-6% (inactive)"}, {"measurement": "fluorescence ratio (interference)", "setting": "[13]", "value": "1 (inactive)"}, {"measurement": "fluorescence ratio", "setting": "[14]", "value": "1.02 (inactive)"}, {"measurement": "inhibition", "setting": "[15]", "value": "1.53% (inactive)"}, {"measurement": "inhibition", "setting": "[16]", "value": "10.6% (inactive)"}, {"measurement": "fluorescence ratio", "setting": "[17]", "value": "1 (inactive)"}, {"measurement": "nuclear beta-catenin stimulation", "setting": "[18]; at 10 µM", "value": "0.2% (inactive)"}, {"measurement": "nuclear beta-catenin stimulation", "setting": "[18]; stimulation, at 2 µM", "value": -1.1, "unit": "%"}, {"measurement": "insulin secretion stimulation", "setting": "[19]", "value": "3.5% (inactive)"}, {"measurement": "viability decrease", "setting": "[20]", "value": "20.2% (inactive)"}, {"measurement": "tube area decrease", "setting": "[21]", "value": "-5.3% (inactive)"}, {"measurement": "GLP1 secretion stimulation", "setting": "[22]", "value": "5.1% (inactive)"}, {"measurement": "inhibition of viability", "setting": "[23]", "value": "45.7% (inactive)"}, {"measurement": "viability decrease (inhibition)", "setting": "[24]", "value": "-2.1% (inactive)"}, {"measurement": "viability decrease (inhibition)", "setting": "[25]", "value": "7.8% (inactive)"}, {"measurement": "inhibition", "setting": "[26]", "value": "0.728% (inactive)"}, {"measurement": "red/green cell ratio (normalised)", "setting": "[27]; actives lie on both sides, counts scaled to control wells, 1 = unselective", "value": "1.38 (inactive)"}, {"measurement": "normalised cell number", "setting": "[27]; measured here: epithelial PC-3E GFP cell survival", "value": 0.91}, {"measurement": "normalised cell number", "setting": "[27]; measured here: mesenchymal TEM4-18 mCherry cell survival", "value": 1.25}, {"measurement": "outcome", "setting": "[28]", "value": "inactive"}, {"measurement": "z-score", "setting": "[29]; MELAS cybrid survival, CellTiter-Glo 48 h, stronger effect = higher value", "value": "0.448 (inactive) and 0.276 (inactive)"}, {"measurement": "z-score", "setting": "[29]; Rieske KO mouse fibroblast survival, CellTiter-Glo 72 h", "value": "-0.203 and -0.419"}, {"measurement": "remaining NAD", "setting": "[30]", "value": "10 nM (inactive)"}, {"measurement": "luciferase signal", "setting": "[31]", "value": "40 AU (inactive)"}, {"measurement": "z-score", "setting": "[32]", "value": "0.12 (inactive) and -0.1 (inactive)"}, {"measurement": "log fold change Tl+ flux", "setting": "[33]", "value": "-0.0179 (inactive)"}, {"measurement": "log fold change Tl+ flux", "setting": "[34]", "value": "0.0229 (inactive)"}, {"measurement": "log fold change Tl+ flux", "setting": "[35]", "value": "-0.0185 (inactive)"}, {"measurement": "log fold change Tl+ flux", "setting": "[36]", "value": "-0.00135 (inactive)"}, {"measurement": "log fold change Tl+ flux", "setting": "[37]", "value": "-0.0389 (inactive)"}, {"measurement": "log fold change Tl+ flux", "setting": "[38]", "value": "-0.00636 (inactive)"}]}
